# Screening data (PubChem BioAssay)
# HP1b binding inh: blocks HP1-beta chromodomain binding to methylated histone tails; P83916; AlphaScreen HP1-beta / biotin-H3K9me3 peptide binding; Potency, µM (top dose mostly 114 µM), for the others: at the top dose activity change, negative = inhibition, actives largely listed as inhibitors; hit rate 0.56% among 390,000; note: nearly all actives have a fitted effect of over 70% in size
#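 Compound inhibition of the preformed complex between 50 nM HP1-beta and 50 nM biotinylated H3K9me3 peptide was read by AlphaScreen. Buffer was PBS pH 7.4 with 0.01% Tween-20. Incubations ran 30 min at room temperature, with 10 ug/mL donor/acceptor beads.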
# G9a inh: G9a (human) methyltransferase inhibition; hit rate 8.8% among 350,000; G9a H3K9 monomethylation, AlphaScreen, 2 h; Potency, µM (highest dose often 102 µM), without a hit: at the top dose activity, negative = inhibition, hits mostly inhibitors; Q96KQ7; note: % is set by controls: 0 for no effect and ±100 for the full control effect; nearly all actives have a fitted effect of over 75% in size
#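 AlphaScreen read-out: biotin-H3K9 peptide (500 nM) methylation by 20 nM enzyme with 20 uM SAM, 2 h at room temperature after 15 min compound preincubation; anti-monomethyl H3K9 antibody plus donor/acceptor beads, 10 min dark.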
# BAZ2B inh: blocks human BAZ2B; Potency, µM (highest dose often 114 µM), for inactives: at the top dose activity change, negative = inhibition, most hits filed as inhibitors; AID 504333; Q9UIF8; AlphaScreen BAZ2B-H3K14Ac peptide displacement; hit rate 4.4% among 360,000; note: % is set by controls: 0 for no effect and ±100 for the full control effect; nearly all actives have a fitted effect of over 60% in size
#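 Protein-peptide AlphaScreen: BAZ2B 50 nM, b-H3K14Ac 50 nM, 1x PBS pH 7.4 + 0.01% Tween-20. Preincubation 30 min RT; cpd 30 min RT (top 110 uM); beads 20 min RT, light-protected.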
# GLS inhibitor: glutaminase GLS (human) inhibition; O94925; GLS enzymatic activity, qHTS titration; Potency, µM (series often up to 45.5 µM), without a hit: at the top dose activity change, negative = inhibition, hits mostly inhibitors; hit rate 0.21% among 410,000; AID 624170; note: % is set by controls: 0 for no effect and ±100 for the full control effect
#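 hKGA in 45 mM KH2PO4 pH 8.2, 0.02% Tween-20 with pin-transferred compounds; 1 mM L-glutamine (stock) plus glutamate oxidase/HRP/Amplex Red coupling added. Fluorescence read initially and after 30 min at RT.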
# JMJD2A Tudor inh: blocks the human JMJD2A Tudor domain; hit rate 4.4% among 390,000; AlphaScreen JMJD2A-Tudor / H3K4me3 peptide binding; O75164; Potency, µM (top dose mostly 114 µM), for the others: at the top dose activity change, negative = inhibition, actives largely listed as inhibitors; note: % is set by controls: 0 for no effect and ±100 for the full control effect; nearly all actives have a fitted effect of over 50% in size
# * marks the source's active call; other numbers are inactive results; ? = inconclusive; / = no result given; [ ] = another dose, or the depositor's remark. Sampled rows, rich in hits. Any-hit rate of the full collection: about 10%. Calls come from the whole dose curve; as a rule, active = well fitted curve in the direction sought with a large enough effect; inconclusive = small, poorly fitted or top-dose-only effect, or another doubt; inactive = no such curve, though single readings can be large; an effect the other way counts as inactive or inconclusive. Potency is the fitted concentration of half-maximal effect.
SMILES,HP1b binding inh,G9a inh,BAZ2B inh,GLS inhibitor,JMJD2A Tudor inh
O=C(NCC(c1ccc(Cl)cc1)N1CCCCC1)c1ccccc1F (stereo not given),54%,?,1%,3%,4%
COc1ccc2[nH]c3c(=O)n(Cc4ccc(C(=O)NCC5CCCO5)cc4)c(=S)[nH]c3c2c1 (stereo not given),16%,1.3µM*,?,?,10µM*
COc1cccc(-c2cc3c(=O)n(-c4ccccc4)c(=S)[nH]c3s2)c1,23%,?,9%,16%,-35%
COc1ccccc1/C=C\C=N\n1c(-c2ccc(Cl)cc2)n[nH]c1=S,-16%,4.5µM*,-10%,-5%,-31%
Nc1ccccc1Sc1nc2ccccc2[nH]1,?,7.1µM*,40µM*,5%,28µM*
Cc1ccc(CNC(=O)CN2N=C(c3ccccc3)CCC2=O)cc1,22%,5%[59 µM],1%,4%,-8%
O=S(=O)(c1ccc(F)cc1)N1CCC(N2CCCCCC2)CC1,?,?,?,27%,?
CC1(C)Oc2ccc3ccc(=O)oc3c2/C(=C/O)C1=O,25%,45µM*,-21%,2%,-10%
Cn1cnnc1Sc1ccc(C(=O)OCC(=O)Nc2cc(Cl)cc(Cl)c2)cc1[N+](=O)[O-],-9%,16µM*,-39%,2%,?
CCn1c2ccccc2c2nnc(NN)nc21,1%,?,?,15%,50µM*
COc1ccc(N2CCN(C(=O)COC(=O)[C@@H](NC(=O)OCc3ccccc3)C(C)C)CC2)cc1,-23%,/,/,37%,?
O=S(=O)(c1ccc(Cl)cc1)N1CCN(Cc2c[nH]c3ccccc23)CC1,26%,-32%[59 µM],-36%,/,3%
O=C(COC(=O)c1ccc(Br)o1)Nc1ccc(N2CCOCC2)cc1,14%,22µM*,-4%,24%,-22%
O=C(NC1CCCCC1)c1cccc2c(-c3ccc(F)c(F)c3)coc12,/,/,/,-6%,/
C[C@@H](NC(=O)/C(C#N)=C/c1ccc(O)c(O)c1)c1ccccc1,?,2.8µM*,35µM*,67%,40µM*
O=C(CSc1ncc(-c2ccccc2)n1C1CCCC1)N1CCc2ccccc21,-8%,32µM*,?,-4%,-26%
Cc1ccccc1C(=O)Nc1nnc(-c2ccco2)o1,39%,-13%[59 µM],50µM*,0%,50µM*
Brc1ccc2c(c1)C(c1ccc(N3CCOCC3)cc1)=NNC(c1cccs1)=N2,-33%,?,?,-1%,-36%
CCOCCCNC(=O)c1c(NC(=O)c2cc(=O)c3ccccc3o2)sc2c1CCC2,21%,-2%[59 µM],-12%,12%,-16%
Cc1ccc(CNC(=O)CC2Oc3ccc(Cl)cc3NC2=O)cc1 (stereo not given),2%,-28%[59 µM],-5%,-8%,-20%
CCOC(=O)N1CCN(S(=O)(=O)c2ccc(NC(C)=O)cc2)CC1,46%,/,2%,-2%,-17%
CC1=NN(C(=O)c2ccccc2F)C(O)(c2ccc(Cl)cc2)C1 (stereo not given),25%,3%,50µM*,-4%,-33%
CCN(CC)c1ccc(CNc2ccc(Br)cn2)cc1,-22%,?,22µM*,15%,?
Nn1cnnc1N/N=C/c1ccc(Cl)c([N+](=O)[O-])c1,35%,45µM*,-28%,-1%,?
CCC(=O)NCc1ccc2[nH]c(C)cc2c1,32%,35µM*,-16%,14%,-18%
CC(C)OC(=O)CSc1nc(Cc2cccs2)nc2ccccc12,66%,358%,41%,-11%,6%
Cc1ccc(N(Cc2ccc(C(=O)NCC3CCCO3)cc2)S(C)(=O)=O)cc1C (stereo not given),5%,4%,-17%,-1%,-8%
Cn1c(=O)c2[nH]c(-c3ccccc3)c(O)c2n(C)c1=O,26%,2.2µM*,11%,33%,-7%
CCc1nc2sc3ccccc3c(=O)c2c(=O)n1Cc1ccco1,-10%,-19%[59 µM],?,-24%,56µM*
